Screening results from PubChem BioAssay.
TRPV1 ag: human TRPV1 agonism | TRPV1-expressing cells, Fluo-8 calcium influx, agonist mode | activation, % at 8.33 µM | hit rate 0.19% among 320,000 | AID 540275; in the data active = activation above about 80%; inconclusive = between about 30% and that limit; also: 0% is about no effect
Target sequence (Q8NER1 whole entry, looked up): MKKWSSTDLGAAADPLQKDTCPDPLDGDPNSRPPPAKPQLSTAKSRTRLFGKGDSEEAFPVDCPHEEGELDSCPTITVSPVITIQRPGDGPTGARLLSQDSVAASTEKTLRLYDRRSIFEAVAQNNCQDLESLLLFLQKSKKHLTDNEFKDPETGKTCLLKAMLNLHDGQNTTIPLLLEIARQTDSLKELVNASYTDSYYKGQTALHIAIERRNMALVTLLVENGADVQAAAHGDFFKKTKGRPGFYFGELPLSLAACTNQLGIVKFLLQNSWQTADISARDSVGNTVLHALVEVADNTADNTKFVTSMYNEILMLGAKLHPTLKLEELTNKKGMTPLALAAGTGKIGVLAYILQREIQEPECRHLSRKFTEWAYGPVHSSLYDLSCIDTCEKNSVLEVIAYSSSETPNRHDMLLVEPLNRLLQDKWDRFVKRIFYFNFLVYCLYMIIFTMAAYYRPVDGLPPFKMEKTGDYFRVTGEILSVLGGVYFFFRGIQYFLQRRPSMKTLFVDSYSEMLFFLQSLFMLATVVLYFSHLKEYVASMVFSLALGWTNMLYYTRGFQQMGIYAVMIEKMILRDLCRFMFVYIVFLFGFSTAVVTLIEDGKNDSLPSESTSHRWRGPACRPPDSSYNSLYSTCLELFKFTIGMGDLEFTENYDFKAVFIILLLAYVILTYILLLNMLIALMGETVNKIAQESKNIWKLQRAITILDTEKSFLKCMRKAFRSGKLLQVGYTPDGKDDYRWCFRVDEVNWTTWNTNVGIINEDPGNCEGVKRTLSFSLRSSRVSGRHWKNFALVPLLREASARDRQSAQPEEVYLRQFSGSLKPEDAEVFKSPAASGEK
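TRPV1-expressing cells were cultured overnight at 35.5C and loaded with Fluo-8 calcium dye for 40 to 90 min at room temperature. After a 10 s baseline, compound was added and calcium influx was read kinetically for 3 min (ex 480/em 520 nm).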
gsp ag: activates gsp, the McCune-Albright syndrome mutation | gsp mutant cells, cAMP HTRF, 30 min | Potency, µM (titrated, usually from 76.9 µM), for the others: at the top dose activation (cAMP increase), actives largely listed as activators | hit rate 0.13% among 340,000 | AID 624287; active = well fitted activation curve with a large enough effect; inconclusive = small, poorly fitted or top-dose-only effect, or another doubt; inactive = no such curve, though single readings can be large or run the other way; cell line not stated here;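 also: phosphodiesterase inhibitor Ro 20-1724 added with compounds to block cAMP breakdown; potency is read from the fitted curve at half-maximal effect; nearly all actives have a fitted effect of over 60% in size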
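Cells in DMEM/10% FBS with G418 were pretreated with compounds in DMSO plus […] (300 uM stock) for 30 min at 37C. cAMP was measured by HTRF (cAMP-d2 plus anti-cAMP antibody-K) after 30 min at room temperature.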
RXFP1 antag: blocks the human relaxin receptor RXFP1 | Q9HBX9 | HEK293-RXFP1, relaxin-stimulated cAMP HTRF, 30 min; stronger effect = lower value | activity change, negative = inhibition, % at 57.5 µM | hit rate 0.59% among 350,000 | AID 1259400;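 active = activity change of -60% or lower, but not beyond a set lower limit; inconclusive = change between -60% and -40%, or beyond the set limit; inactive = change above -40%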; also: % is scaled to controls: 0 for no effect and ±100 for the full control effect
TRPV1 PAM: human TRPV1 potentiation. Q8NER1. TRPV1-expressing cells, Fluo-8 calcium influx, capsaicin EC20 potentiation. potentiation, % at 8.33 µM. hit rate 0.02% among 320,000. AID 540277; in the data active = potentiation above about 80%; inconclusive = between about 30% and that limit; also: 0% is about no effect
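Cells expressing TRPV1 were dye-loaded with Fluo-8 and read kinetically: 10 s baseline, 3 min after compound (agonist portion), then 2 min after EC20 capsaicin (allosteric enhancer portion). Calcium-bound dye fluorescence at 480/520 nm.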
gsp antagonist: antagonists of gsp mutant (McCune-Albright syndrome) | gsp-mutant cells, cAMP HTRF, 30 min | Potency, µM (top dose mostly 76.9 µM), for the others: top-dose activity change, negative = inhibition, actives largely listed as inhibitors | hit rate 0.4% among 340,000 | AID 624288; calls by dose curve; cell line not stated here;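 also: intracellular cAMP measured with PDE inhibitor Ro 20-1724 present during compound exposure; potency is read from the fitted curve at half-maximal effect; % is scaled to controls: 0 for no effect and ±100 for the full control effect; nearly all actives have a fitted effect of over 65% in size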
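HTRF cAMP read-out (cAMP-d2 plus anti-cAMP antibody-K in lysis buffer, 30 min RT). Before lysis, cells are exposed to compounds with […] for 30 min at 37C in DPBS containing Ca/Mg, BSA and Tween 20.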
RXFP1 agonist: activates the human relaxin receptor RXFP1; Potency, µM (titrated, usually from 57.5 µM), without a hit: at the highest dose activation, hits mostly activators; HEK293T-RXFP1 cAMP TR-FRET, 30 min; response scale: percent of porcine relaxin response, buffer zero; Q9HBX9; AID 2676; hit rate 0.3% among 370,000; active = well fitted activation curve with a large enough effect; inconclusive = small, poorly fitted or top-dose-only effect; also: potency is read from the fitted curve at half-maximal effect; % is scaled to controls: 0 for no effect and ±100 for the full control effect; nearly all actives have a fitted effect of over 60% in size
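HEK293T cells stably expressing RXFP1 were pretreated with the PDE4 inhibitor Ro 20174, exposed to compounds for 30 min at 37C, lysed, and cAMP was read by TR-FRET. Data normalized to buffer (basal) and 29 nM porcine relaxin (100%).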
* hit, by the source's call; ? = inconclusive; / = no result shown; [ ] = remark or other dose. Hits are enriched below; roughly 1.1% of the tested compounds scored in any of these assays.

SMILES	TRPV1 ag	gsp ag	RXFP1 antag	TRPV1 PAM	gsp antagonist	RXFP1 agonist
Cc1ccc(NC(=O)NCCCl)cc1S(=O)(=O)N1CCOCC1	0	-29%	1	-2	7%	4%
Cc1ccc(NC(=O)CN(C)C(=O)C2CCC2)cc1	/	-30%	-6	/	6%	/
CCOc1c(Nc2ccc(C(C)C)cc2)c(=O)c1=O	83*	-9%	0	-1	-2%	-2%
COc1ccc(-c2csc(N3CCN(C(=O)c4ccccc4)CC3)n2)cc1	8	-32%	-24	3	35µM*	0%
Cn1cc(C(=O)c2ccc(Cl)cc2)cc1-c1nc2ccccc2n1C	-2	?	-9	7	35µM*	2%
CCOc1ccc(NC(=O)c2ccc(N3CC4CC(C3)c3cccc(=O)n3C4)c(NC(=O)CCN3CCOCC3)c2)cc1 (stereo not given)	1	-5%	-16	-8	-5%	-4%
CCOC(=O)C1CCN(c2c(NCCC(C)C)c(=O)c2=O)CC1	-4	14%	-5	21	-2%	-2%
O=C1c2ccccc2C(=O)N1CCOc1ccccc1Br	?	3.5µM*	-5	-2	-5%	0%
Cc1ccnc(Nc2nc(-c3ccc(F)cc3)cs2)c1	?	2%[15.4 µM]	-66*	7	-27%	0%
COc1ccccc1N(CC(=O)NC1CCCCC1)C(=O)CNC(=O)c1cccs1	2	-2%[15.4 µM]	-5	8	-7%	-1%
Cc1ccc(OCC(=O)NNc2c3ccccc3nc3ccccc23)cc1	-2	1%	-67*	9	28µM*	1%
Cc1cccc(OCC(=O)NNc2c3ccccc3nc3ccccc23)c1	10	-5%	?	-2	22µM*	0%
Cc1cccc(-n2c(-c3csc4ccccc34)n[nH]c2=S)c1	2	-8%	-117*	-1	-8%	3%
Cc1cccc(CC(=O)NCCN2CCCCC2)c1	-3	-5%[15.4 µM]	4	-4	9%	0%
O=C(CSc1ccc2nnc(-c3cccnc3)n2n1)Nc1ccc(F)cc1	0	32%[15.4 µM]	12	4	-6%	?
CC(=O)C[C@@H](O)CC(=O)[C@@H]1OC(=O)CCCCCCCCc2ccccc21	/	-24%	/	/	-12%	/
O=C(COc1ccccc1)Nc1ccc(C(=O)OCc2cc(=O)n3nc(C4CC4)sc3n2)cc1	/	/	0	/	/	7%
O=C(c1ccc(Cl)c(S(=O)(=O)N2CCc3ccccc32)c1)N1CCN(c2ccccc2O)CC1	/	-8%[15.4 µM]	-15	/	?	/
S=c1[nH]cnc2scc(-c3ccccc3)c12	-2	6%	-73*	-3	-4%	2%
CC(C)(C)SCCNC(=O)CN(c1ccccc1)S(=O)(=O)c1ccc(F)cc1	?	-5%[15.4 µM]	-10	-11	8%	1%
Cc1ccc(Nc2nnc(-c3ccc(C)c(S(N)(=O)=O)c3)c3ccccc23)cc1	/	/	/	/	/	-2%
Cc1nc(SCC(=O)N2CCOCC2)c2c(C)c(C)sc2n1	4	-11%	8	1	0%	10%
Cc1nnc(NC(=O)C2CCN(S(=O)(=O)c3cc([N+](=O)[O-])ccc3Cl)CC2)o1	-1	-29%	-2	-18	35µM*	-2%
COc1ccc(-c2csc(NC(=O)Cc3ccccc3F)n2)cc1OC	?	-18%[15.4 µM]	-6	-12	?	0%
CCOC(=O)c1ccc(NC(=O)N2CCN(Cc3cccc(F)c3)CC2)cc1	81*	14%	-24	9	-3%	-2%
SMILES	TRPV1 ag	gsp ag	RXFP1 antag	TRPV1 PAM	gsp antagonist	RXFP1 agonist
S=c1[nH]nc(-c2cccs2)n1/N=C/c1cn(-c2ccccc2)nc1-c1cccs1	22	-3%[15.4 µM]	-83*	-1	?	2%
CC(C)(C)OC(=O)C(Cc1ccc(OC(C)(C)C)cc1)NC(=O)CNC(=O)OCc1ccccc1 (stereo not given)	?	-22%	-9	-18	-15%	0%
CCS(=O)(=O)c1nc(S(=O)(=O)c2ccc(C)cc2)c(N2CCN(C)CC2)s1	0	?	6	3	-3%	25µM*
COc1ccc(NC(=O)c2cc(C)nn2-c2ccccc2)cc1	10	-2%[15.4 µM]	-11	?	9%	-5%
CCCc1ccc(OCc2ccc(C(=O)N3CCN(c4ccccn4)CC3)o2)c(OC)c1	25	-55%	-63*	0	?	0%
O=C(NCCOC(=O)c1ccc([N+](=O)[O-])cc1)c1cccnc1	0	18µM*	23	0	2%	?
O=C(C1CCCCC1)N1C[C@@H](O)[C@H](n2cc(-c3ccc(F)cc3)nn2)C[C@@H]1c1ccccc1	/	-85%	-3	/	/	/
Cc1cc(/C=C2/NC(=O)N(Cc3ccccc3F)C2=O)c(C)n1C(C)C	28	-5%[15.4 µM]	-22	-8	11µM*	2%
CC1CCN(CCCCOc2ccc(C(=O)c3ccccc3)cc2)CC1	-4	0%	1	0	15%	0%
Cc1ccc(C(=O)Nc2nc(C(C)(C)C)cs2)s1	?	-8%	-22	-22	-7%	2%
O=C(Cn1cnc2c(nnn2-c2ccc(F)cc2)c1=O)NCC1CCCO1 (stereo not given)	2	10µM*	23	-7	8%	?
O=[N+]([O-])c1ccc(NN=Cc2cc(Br)ccc2O)nc1	/	34%	-74*	/	-2%	/
CCN(CC)c1ccc(N=Cc2ccccc2[N+](=O)[O-])cc1	2	-23%[15.4 µM]	-68*	3	?	-4%
O=C(NNC(=O)c1ccccc1O)c1ccc(Cl)c(S(=O)(=O)N2CCc3ccccc32)c1	28	-7%[15.4 µM]	-73*	-10	?	0%
CCCCN(C)C1=CC2=CC(=C(C#N)C#N)CCC2CC1 (stereo not given)	101*	0%[15.4 µM]	-8	-2	?	-2%
CCCN1C(=O)S/C(=C\c2ccc(N3CCOCC3)o2)C1=O	27	2%[15.4 µM]	-37	23	-2%	-5%
CSCC[C@H](NC(=O)COc1ccc(Cl)cc1)c1nc2ccccc2[nH]1	?	4%[15.4 µM]	1	-21	7.9µM*	0%
Cc1ccc(-n2nc(C(=O)Nc3ccc(C)c(F)c3)c3c4ccccc4n(C)c3c2=O)cc1	/	/	-2	/	/	0%
CCCCOc1ccccc1C(=O)N(Cc1ccc(C)o1)C1CCS(=O)(=O)C1 (stereo not given)	12	-47%	-3	-17	-16%	3%
O=C(Nc1ccncc1)C1CCN(S(=O)(=O)c2ccccc2C(F)(F)F)CC1	83*	-31%	-7	-5	-6%	1%
COc1ccccc1-c1nnc(SC(C(=O)c2c[nH]c3ccccc23)c2ccccc2)n1C (stereo not given)	0	5%	2	11	35µM*	0%
COc1ccc(-c2csc(N(CCCN(C)C)C(=O)c3ccccc3Cl)n2)cc1	/	36%	-10	/	20%	/
